This passage reports outcome and Potency results from PubChem BioAssay (NCATS).

Results filed as inconclusive are left out. The source made the active and inactive calls. Unless noted, calls follow the shape of the dose curve; as a rule, active = well fitted curve in the direction sought with a large enough effect; inconclusive = small, poorly fitted or top-dose-only effect, or another doubt; inactive = no such curve, though single readings can be large; an effect the other way counts as inactive or inconclusive.

In assay [1] the target is alpha-glucosidase (Oryza sativa, rice) (UniProt Q653V4). The assay can be described thus: Counterscreen for Glucocerebrosidase Inhibitors: qHTS Assay for Rice alpha-Glucosidase at pH 5.0 (AID 997). The procedure, abridged:
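Endpoint fluorogenic assay at pH 5.0: compounds (0.7 nM to 77 uM) titrated against 4 nM rice enzyme and 400 uM 4-MU-alpha-glucoside for 20 min at room temperature; NaOH/glycine stop, read ex 365/em 440 nm, Hill-fitted AC50.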

Assay [2] concerns the target DNA repair nuclease/redox regulator APEX1 (Homo sapiens) (UniProt P27695). The assay can be described thus: qHTS Validation Assay for Inhibitors of the Human Apurinic/apyrimidinic Endonuclease 1 (APE1) (AID 1705;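 also: TAMRA fluorescence gain over two minutes as APE1 cuts a quenched THF abasic duplex; series mostly up to about 57 µM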). In a few lines: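 Substrate: 50 nM final fluorophore/quencher THF-abasic duplex. Enzyme preincubated with compounds 15 min, RT. Progress derived from fluorescence difference, third minus first kinetic read.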

Assay [3] can be described thus: qHTS for differential inhibitors of proliferation of Plasmodium falciparum line 7G8 (AID 1815).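 Also: parasite growth measured after three days of incubation.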 Also: potency is read from the fitted curve at half-maximal effect.
A short description of assay [4]: qHTS for differential inhibitors of proliferation of Plasmodium falciparum line GB4 (AID 1816).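 Also: parasite growth measured after 72 h incubation.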 Also: potency is read from the fitted curve at half-maximal effect. Particulars: Potency: Plasmodium falciparum GB4 proliferation inhibition.
The nature of assay [5]: qHTS for differential inhibitors of proliferation of Plasmodium falciparum line 3D7 (AID 1876). Also: potency is read from the fitted curve at half-maximal effect.
A short description of assay [6]: qHTS for differential inhibitors of proliferation of Plasmodium falciparum line D10 (AID 1877).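 Also: parasites grown with compound for 72 h before DNA staining.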 Also: potency is read from the fitted curve at half-maximal effect.
A short description of assay [7]: qHTS for differential inhibitors of proliferation of Plasmodium falciparum line Dd2 (AID 1882). Also: nearly all actives have a fitted effect of over 65% in size. Also: potency is read from the fitted curve at half-maximal effect. The settings on record: Potency: Plasmodium falciparum Dd2 proliferation inhibition. The procedure, abridged: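 SYBR Green DNA fluorescence (ex 485, em 535 nm) after overnight lysis quantifies parasite growth; compound exposure lasted 72 h at 37 C on infected red cells at 2.5% hematocrit, 0.3% parasitemia (final). Artemisinin 0.29 uM and vehicle wells define normalization.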

A short description of assay [8]: qHTS for differential inhibitors of proliferation of Plasmodium falciparum line W2 (AID 1883).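 Also: parasites grown with compound for 72 h before lysis and staining.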 Also: potency is read from the fitted curve at half-maximal effect. Particulars: Potency: Plasmodium falciparum W2 proliferation inhibition.
Assay [9] in a line: qHTS for differential inhibitors of proliferation of Plasmodium falciparum line HB3 (AID 1886).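 Also: parasites grown with compound for 72 h before SYBR Green readout.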 Also: potency is read from the fitted curve at half-maximal effect. The settings on record: Potency: Plasmodium falciparum HB3 proliferation inhibition.
Assay [10] addresses Ferritin light chain (Equus caballus) (UniProt P02791). As to the kind of experiment: qHTS Validation Assay for Identification of Novel General Anesthetics (AID 2323). Also: series mostly up to about 77 µM. The procedure, abridged: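 Normalized fluorescence response, scaled between free 1-AMA and 1-AMA/apoferritin complex, fitted to a four-parameter Hill equation for concentration-effect values. Binding mix: 10 uM horse-spleen apoferritin, 50% saturated 1-AMA in PBS; read 380/535 nm after 10 min.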

For assay [11], the target named is ATP-dependent DNA helicase Q1 (Homo sapiens) (UniProt P46063). The assay can be described thus: qHTS Validation Assay for Inhibitors of RecQ-Like Dna Helicase 1 (RECQ1) (AID 2353). In a few lines: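 RECQ1T1 50 nM; forked duplex (20 bp + 30-nt ss tails) 200 nM, ATP 2 mM final; pH 8.0, 2 mM MgCl2, 2.5 ug/ml poly(dI-dC); 15 min compound preincubation; discontinuous kinetic read over 2 h at RT.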
Sequence of ATP-dependent DNA helicase Q1 (Homo sapiens) (P46063 whole entry, looked up): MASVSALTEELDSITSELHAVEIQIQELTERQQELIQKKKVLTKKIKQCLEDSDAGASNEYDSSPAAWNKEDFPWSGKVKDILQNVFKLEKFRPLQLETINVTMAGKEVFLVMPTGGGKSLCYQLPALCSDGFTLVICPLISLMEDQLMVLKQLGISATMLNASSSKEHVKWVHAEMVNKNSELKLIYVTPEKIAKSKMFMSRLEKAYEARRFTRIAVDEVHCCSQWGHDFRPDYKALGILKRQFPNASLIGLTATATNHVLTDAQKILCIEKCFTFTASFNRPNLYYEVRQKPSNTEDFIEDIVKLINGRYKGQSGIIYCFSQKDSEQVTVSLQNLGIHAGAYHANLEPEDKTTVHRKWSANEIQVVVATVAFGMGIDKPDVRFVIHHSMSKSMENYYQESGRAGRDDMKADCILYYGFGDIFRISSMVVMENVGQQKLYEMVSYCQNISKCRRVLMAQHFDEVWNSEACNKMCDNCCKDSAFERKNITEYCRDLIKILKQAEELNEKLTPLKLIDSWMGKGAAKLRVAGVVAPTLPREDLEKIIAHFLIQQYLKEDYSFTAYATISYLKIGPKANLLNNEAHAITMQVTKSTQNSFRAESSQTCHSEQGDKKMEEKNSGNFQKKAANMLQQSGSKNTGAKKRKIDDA

Assay [12] is described as follows: Counterscreen for APE1 Inhibitors: Fluorescent Dye Displacement Validation Assay (AID 1707). In a few lines: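 Reaction mixture of 250 nM Thiazole Orange and 50 nM double-stranded abasic-site DNA was dispensed, compounds were pin-transferred, and fluorescence was read at endpoint (480 nm ex, 540 nm em). Reduced fluorescence indicated dye displacement by DNA binding.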

Assay [13] deals with Endonuclease 4 (Escherichia coli (strain K12)) (UniProt P0A6C1). The assay can be described thus: Counterscreen for APE1 Inhibitors: qHTS Validation Assay for Inhibitors of Endonuclease IV (AID 1708). The procedure, abridged:
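Conditions: 2 nM enzyme, 50 nM TAMRA/BHQ-2 substrate, pH 7.5 Tris buffer with 2 mM MgCl2, RT. Compound preincubation 15 min; readout three fluorescence reads 60 s apart, third-minus-first.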

A short description of assay [14]: qHTS Assay for Modulators of Human Peripheral Myelin Protein 22 (PMP22) Expression/Activity (AID 1967; active = well fitted curve in the direction sought with a large enough effect in the signal ratio; the % refers to the signal ratio). The procedure, abridged:
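Engineered MSC80 cells, Pmp22-promoter green and EF-alpha red luciferase reporters; 24h compound treatment at 37 °C. Concentration-response fits on green, red and ratio signals, each overlap-corrected, with %Activity normalized to untreated wells.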

Assay [15] addresses RecQ-like DNA helicase BLM (Homo sapiens) (UniProt P54132). The assay can be described thus: qHTS Validation Assay for Inhibitors of Bloom's syndrome helicase (BLM) (AID 2364). The procedure, abridged: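 50 nM BLM preincubated 15 min at room temperature with compound in pH 8.0 Tris buffer containing 2.5 ug/ml poly(dI-dC); started with 200 nM TAMRA/BHQ-2 forked duplex and 2 mM ATP (final). Unwinding read as TAMRA fluorescence increase, two reads 2 h apart.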

Sequence of DNA repair nuclease/redox regulator APEX1 (Homo sapiens) (P27695 whole entry, looked up): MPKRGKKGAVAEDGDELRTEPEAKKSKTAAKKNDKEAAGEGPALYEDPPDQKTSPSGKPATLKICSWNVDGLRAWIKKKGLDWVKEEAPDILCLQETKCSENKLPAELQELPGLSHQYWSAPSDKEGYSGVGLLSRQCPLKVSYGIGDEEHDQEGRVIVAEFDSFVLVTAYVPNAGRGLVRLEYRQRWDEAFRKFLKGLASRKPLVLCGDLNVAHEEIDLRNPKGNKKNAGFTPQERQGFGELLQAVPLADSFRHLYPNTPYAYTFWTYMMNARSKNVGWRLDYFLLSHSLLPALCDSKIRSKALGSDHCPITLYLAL
Sequence of Ferritin light chain (Equus caballus) (P02791 2-175 limits assumed): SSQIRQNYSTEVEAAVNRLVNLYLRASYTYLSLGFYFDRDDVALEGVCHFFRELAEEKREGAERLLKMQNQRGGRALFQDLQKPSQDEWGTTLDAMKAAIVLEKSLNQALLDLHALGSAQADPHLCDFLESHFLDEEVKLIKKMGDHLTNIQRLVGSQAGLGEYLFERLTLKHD
Sequence of RecQ-like DNA helicase BLM (Homo sapiens) (P54132 whole entry, looked up): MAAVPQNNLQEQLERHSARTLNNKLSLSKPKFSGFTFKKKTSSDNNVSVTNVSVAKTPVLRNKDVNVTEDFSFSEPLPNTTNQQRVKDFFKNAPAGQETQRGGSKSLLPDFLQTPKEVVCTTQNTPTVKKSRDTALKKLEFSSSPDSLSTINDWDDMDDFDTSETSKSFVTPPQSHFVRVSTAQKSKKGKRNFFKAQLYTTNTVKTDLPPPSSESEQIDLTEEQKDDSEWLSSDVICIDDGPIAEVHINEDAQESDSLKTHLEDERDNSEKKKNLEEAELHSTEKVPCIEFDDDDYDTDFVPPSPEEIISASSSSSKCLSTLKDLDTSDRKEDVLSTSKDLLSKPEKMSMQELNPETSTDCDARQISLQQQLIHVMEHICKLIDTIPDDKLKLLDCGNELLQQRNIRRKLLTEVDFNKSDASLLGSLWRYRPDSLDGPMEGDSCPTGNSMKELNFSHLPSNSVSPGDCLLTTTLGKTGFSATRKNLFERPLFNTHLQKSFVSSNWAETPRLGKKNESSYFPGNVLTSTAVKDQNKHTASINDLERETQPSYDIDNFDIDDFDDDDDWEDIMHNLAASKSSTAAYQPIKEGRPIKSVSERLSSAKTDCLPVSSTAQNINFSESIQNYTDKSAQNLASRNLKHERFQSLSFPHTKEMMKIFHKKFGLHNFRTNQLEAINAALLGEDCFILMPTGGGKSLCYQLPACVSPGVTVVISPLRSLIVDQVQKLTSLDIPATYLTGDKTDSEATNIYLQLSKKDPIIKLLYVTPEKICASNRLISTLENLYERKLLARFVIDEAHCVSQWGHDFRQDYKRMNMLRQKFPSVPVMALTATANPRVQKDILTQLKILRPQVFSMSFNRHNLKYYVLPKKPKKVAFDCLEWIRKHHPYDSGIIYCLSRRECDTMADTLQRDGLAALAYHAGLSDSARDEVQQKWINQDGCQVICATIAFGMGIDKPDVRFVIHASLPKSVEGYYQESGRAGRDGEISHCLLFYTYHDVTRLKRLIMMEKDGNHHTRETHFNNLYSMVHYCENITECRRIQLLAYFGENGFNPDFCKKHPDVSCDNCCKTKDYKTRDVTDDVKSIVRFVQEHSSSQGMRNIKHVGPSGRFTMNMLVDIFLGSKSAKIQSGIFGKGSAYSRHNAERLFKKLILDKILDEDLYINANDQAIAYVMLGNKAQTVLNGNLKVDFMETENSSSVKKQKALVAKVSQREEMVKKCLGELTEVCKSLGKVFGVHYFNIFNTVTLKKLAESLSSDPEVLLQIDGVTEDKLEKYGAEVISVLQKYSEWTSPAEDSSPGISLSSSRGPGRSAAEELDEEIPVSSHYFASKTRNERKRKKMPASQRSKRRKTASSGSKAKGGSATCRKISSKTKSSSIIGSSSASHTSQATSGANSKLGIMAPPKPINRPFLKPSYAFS

Consider `COc1ccc(NC(=O)c2ccc(-c3ccc(-c4noc(C)n4)cc3C)cc2)cc1N1CCN(C)CC1`, for which the outcome in [1] was inactive. Moreover, the Potency result in assay [2], in [10] and in assay [11] was “inactive” each time. In addition, the Potency was 4.47 µM (active) in [3]; 3.98 µM (active) in assay [4]; 2.82 µM (active) in assay [5]; 2.51 µM (active) in assay [6]; 5.62 µM (active) in [7]; 3.98 µM (active) in assay [8]. Moreover, the Potency in assay [9] is 2.82 µM (active).

Regarding `CC(C)(C)NCC(O)COc1cccc2[nH]c(=O)[nH]c12` (centres undefined), the Potency result in assay [12], in assay [13], in assay [3], in assay [4], in assay [5] and in assay [6] was “inactive” throughout. Also, the Potency entry in [7], in [8], in [9], in assay [10] and in [15] was “inactive” each time. The compound was classed as inactive in assay [14].

On to `NC(=Nc1ccccc1)NC(=O)c1nc(Cl)c(N)nc1N`, for which the compound was classed as inactive in [1]. Further, the Potency result in assay [2], in [12], in [7], in [10] and in [15] was “inactive” each time. Further, the Potency is 8.91 µM (active) in [3]; 12.6 µM (active) in assay [4]; 3.55 µM (active) in assay [5]; 8.91 µM (active) in assay [6]; 7.08 µM (active) in assay [8]; 7.94 µM (active) in assay [9].

For the compound `O=C(c1ccc2c(c1)OCCO2)N1CCCCC1`, the Potency result in assay [7] is “inactive”. Moreover, the outcome in [14] was inactive.

As for `C=C1C(=O)O[C@@H]2[C@H]3O[C@]3(C)CCC=C(C)CC[C@@H]12`, the Potency result in assay [2], in assay [12], in assay [11] and in [15] was “inactive” in each case. The Potency is 11.2 µM (active) in [3], 10 µM (active) in assay [8] and 11.2 µM (active) in assay [9].

On to `O=C1OC(=O)C2C3CCC(O3)C12` (centres undefined), for which the Potency result in [2], in [12], in assay [13], in assay [3], in assay [5] and in assay [7] was “inactive” in each case. Further, the Potency entry in [10], in [11] and in assay [15] was “inactive” throughout.

For the compound `O=C(N[C@@H](Cc1ccccc1)C(=O)CCl)OCc1ccccc1`, the compound was called inactive in assay [1]. Also, the Potency result in assay [2], in assay [12], in assay [10] and in assay [11] was “inactive” in each case. Besides, the Potency in assay [3] was 8.91 µM (active); in assay [4], 10 µM (active); in assay [5] it was 11.2 µM (active); in assay [7] it was 11.2 µM (active); in assay [8] it was 8.91 µM (active); in assay [9], 14.1 µM (active).

Regarding `COc1cc([C@@H]2c3cc4c(cc3[C@H](O)C3COC(=O)[C@@H]32)OCO4)cc(OC)c1OC` (some centres undefined), the Potency result in assay [2], in assay [10] and in assay [11] was “inactive” throughout. In assay [14], the call was inactive.

`O=C1Nc2ccc(I)cc2/C1=C/c1cc(Br)c(O)c(Br)c1`: the compound was called inactive in assay [1]. The Potency entry in [12], in [13] and in assay [11] was “inactive” in each case. The Potency is 8.91 µM (active) in assay [3]; 14.1 µM (active) in assay [4]; 14.1 µM (active) in [5]; 15.8 µM (active) in [8]; 10 µM (active) in assay [9].

With `CN(C)S(=O)(=O)c1ccc2c(c1)/C(=C/c1cc3c([nH]1)CCCC3)C(=O)N2`, in [1], the result was inactive. Also, the Potency result in [2], in assay [12], in [13] and in [11] was “inactive” in each case. Also, the Potency in [3] was 4.47 µM (active); in assay [4] it was 5.01 µM (active); in [5], 3.55 µM (active); in [6], 3.55 µM (active); in assay [7], 7.08 µM (active); in assay [8] it was 3.55 µM (active). The Potency in [9] is 3.98 µM (active).
